From PubChem
N-glyco inh: increase of ERlucT glycosylation luciferase signal, primary screen, N-linked glycosylation inhibitor project, D54 ERlucT cells, luminescence, set 2. D54 ERlucT glycosylation luciferase reporter, 24 h; percent of 100 nM tunicamycin response. reporter increase, % at 12.5 µM. hit rate 0.23% among 360,000. AID 588692, 2011;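 active = mean luciferase reporter signal, scaled so untreated is 0 and the glycosylation-blocking control 100, at or above a set limit in every replicate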;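 note: luciferase carries N-glycosylation sites so blocking glycosylation raises the light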
Mot1-301 SUMO: yeast Mot1-301 growth rescue at high temperature, primary screen, SUMOylation pathway inhibitor project, S. cerevisiae, ATP luminescence, 38.5C; S. cerevisiae Mot1-301 growth rescue; percent above DMSO median, 100 means doubled; growth rescue, % at 18.8 µM; hit rate 1% among 320,000; AID 2716, 2010;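 active = every valid replicate shows activation above 250% relative to neutral control wells; inactive = the rest, any valid replicate at or below 250%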
CASP6 VEID inh: human caspase-6 inhibitors, primary screen, biochemical, VEID-R110 fluorescence, single point, set 2. P55212. purified caspase-6, Z-VEID-R110 cleavage fluorescence. inhibition, % at 12.5 µM. hit rate 0.53% among 350,000;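 active = mean inhibition across replicates at least about 35%, with every replicate also reaching that limit, limit read from the data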
NSD2 HMT inh: NSD2 histone methyltransferase inhibitors, primary screen, biochemical, AlphaScreen, single concentration, set 2; inhibition, % at 12.5 µM; NSD2 peptide methylation, 120 min; Histone-lysine N-methyltransferase NSD2 (Homo sapiens), O96028; hit rate 0.54% among 310,000; AID 743445, 2014; in the data active = inhibition above about 50%
CDK5 inh: inhibitors of human CDK5/p35 kinase, primary screen, biochemical, single concentration. Cyclin-dependent kinase 5 (Homo sapiens) + Cyclin-dependent kinase 5 activator 1 (Homo …. hit rate 0.01% among 330,000. inhibition, % at 10 µM. Recombinant CDK5/p35, ADP-Glo luminescence, 60 min;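 active = highest replicate inhibition of at least 50% and at least 75% of replicates reaching 50%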
Target sequence (Q00535 whole entry, looked up): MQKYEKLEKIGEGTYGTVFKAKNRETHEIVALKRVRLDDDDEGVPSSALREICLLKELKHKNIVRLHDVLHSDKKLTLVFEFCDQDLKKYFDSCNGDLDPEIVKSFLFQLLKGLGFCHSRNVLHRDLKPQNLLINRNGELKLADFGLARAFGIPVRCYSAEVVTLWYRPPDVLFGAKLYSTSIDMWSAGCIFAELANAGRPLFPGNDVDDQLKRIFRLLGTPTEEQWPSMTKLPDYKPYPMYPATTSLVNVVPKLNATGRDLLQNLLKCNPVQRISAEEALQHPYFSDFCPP
Target sequence (Q15078 whole entry, looked up): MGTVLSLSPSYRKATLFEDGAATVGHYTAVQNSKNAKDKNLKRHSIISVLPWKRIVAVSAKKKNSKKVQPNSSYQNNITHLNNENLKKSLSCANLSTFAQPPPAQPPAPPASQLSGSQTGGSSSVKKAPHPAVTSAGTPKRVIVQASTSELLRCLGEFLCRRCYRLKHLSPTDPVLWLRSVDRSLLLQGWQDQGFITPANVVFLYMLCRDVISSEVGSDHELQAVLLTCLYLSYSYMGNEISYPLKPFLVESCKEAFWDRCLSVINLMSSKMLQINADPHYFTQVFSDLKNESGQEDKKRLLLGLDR
ALR inh: inhibitors of human ALR sulfhydryl oxidase, primary screen, biochemical, H2O2 detection, HRP-luminol luminescence, single point. FAD-linked sulfhydryl oxidase ALR (Homo sapiens), P55789. purified ALR, DTT oxidation. inhibition, % (test concentration not listed). hit rate 3.8% among 290,000;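 active = mean replicate inhibition above about 79%, with every replicate also reaching it, limit read from the data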
A number is an active result; . = inactive; / = no result given. An excerpt weighted towards active compounds, which were near 3.9% of everything screened.

SMILES	N-glyco inh	Mot1-301 SUMO	CASP6 VEID inh	NSD2 HMT inh	CDK5 inh	ALR inh
Cc1noc(C)c1NC(=O)N(C)C[C@@H]1OCc2ccccc2-c2ccccc2C(=O)N([C@@H](C)CO)C[C@H]1C	/	/	.	/	/	/
CCN(CC)c1ccc(NC(=O)c2cccc(F)c2)c(C)c1	.	.	/	.	.	99
COc1ccc2c3c([nH]c2c1)[C@@H](CO)N(C(=O)NC(C)C)CC31CCN(Cc2ccc(F)cc2)CC1	/	/	.	/	/	/
Cc1cccc(NNC(=O)C(=O)NNc2cccc(C)c2)c1	.	.	.	.	.	98.3
Cc1ccc(NCc2n[nH]c(=S)n2-c2ccccc2)c(C)c1	.	.	.	.	.	98
CCO[C@@H]1OC(C(=O)N2CCCC2)=C[C@H](c2ccc3c(c2)OCO3)[C@H]1CCCO	/	/	.	/	/	/
CC(C)(C)OC(=O)NCCOCCOCCNc1ncnc2ccc(Br)cc12	/	/	.	/	/	/
CCOC(=O)C1C(=O)CC(C)(O)C(C(=O)OCC)C1c1ccc(OC)cc1 (stereo unspecified)	.	.	/	.	.	.
CCOCCCNC(=O)CSCc1nc(-c2ccc(SC)cc2)oc1C	.	.	.	.	.	/
CC(C)C(=O)Nc1ccc2c(c1)nc1n2CCSC1	.	.	/	.	.	98.6
CCOc1cc(CNc2ccc(N3CCOCC3)cc2)cc(Br)c1OCC	.	.	/	.	.	99
Cc1ccc(OCC(=O)NNC(=S)NC(=O)c2cccs2)c(C)c1	.	.	.	.	.	98.2
COc1ccc(S(=O)(=O)Nc2ccc3c(c2)C(=O)N([C@H](C)CO)C[C@H](C)[C@@H](CN(C)C(=O)NC(C)C)OCCCC[C@H](C)O3)cc1	/	/	.	/	/	/
Cc1ccc(NC(=S)NCCN2CCOCC2)cc1C	.	.	/	.	.	.
CCN(C=NC1=NN(c2cccc(C(F)(F)F)c2)CC1)CC	.	.	/	.	.	94.3
Cc1ccc(NC(=O)CSc2nc3nc(C)cc(C)c3c(=O)[nH]2)cc1	.	.	.	.	.	.
CC(C)(C)NC(=S)NNC(=O)c1ccc2ncccc2c1	.	.	.	.	.	.
COc1cccc(NC(=O)CN(C2=NC3CS(=O)(=O)CC3S2)c2cccc(C)c2)c1 (stereo unspecified)	.	.	.	/	.	98
O=C(N/N=C/c1ccc([N+](=O)[O-])o1)c1ccc(O)cc1	.	.	.	/	.	/
Cc1ccc(NC(=O)CN(C)C(=O)Cn2ncc(Cl)c(Cl)c2=O)cc1	.	.	41	.	.	.
COc1ccc(/C=N/NC(=O)CCn2nc(C)cc2C)cc1O	.	.	.	.	.	77
COc1ccc(NC(=O)CN(C)C(=O)CSc2ccc3c(c2)OCCO3)cc1	.	.	.	.	.	98
N#CCC(CNc1ncc(C(F)(F)F)cc1Cl)OC(=O)c1cccc([N+](=O)[O-])c1 (stereo unspecified)	29	.	/	.	.	.
C[C@@H]1CN([C@@H](C)CO)C(=O)Cc2cc(NC(=O)Nc3ccc(F)cc3)ccc2O[C@H]1CN(C)CC1CCCCC1	/	/	.	/	/	/
CCCCc1ccc(-c2nc(N)n[nH]2)cc1	.	839.6	/	.	.	.
SMILES	N-glyco inh	Mot1-301 SUMO	CASP6 VEID inh	NSD2 HMT inh	CDK5 inh	ALR inh
Cc1nn(-c2ccccc2)c(N)c1C(c1ccc(C(C)C)cc1)c1c(C)nn(-c2ccccc2)c1N	.	408.8	/	.	.	/
C[C@@H]1CN([C@@H](C)CO)C(=O)c2cc(C3=CCCCC3)cnc2O[C@H]1CN(C)C(=O)c1ccncc1	/	/	.	/	/	/
Fc1ccc(NC(=S)N2CCCc3ccccc32)cc1	.	.	/	.	.	89
COCCNC(=S)N/N=C(\C)CCc1ccc2c(c1)OCO2	.	.	.	.	.	.
Cc1ccc(SCC(=O)OCC(=O)NC2CCCCCCC2)cc1	.	.	.	.	.	.
Cc1ccc(-c2nnc(SCC(=O)N3CCOCC3)nc2-c2ccc(C)cc2)cc1	.	.	/	.	.	95.1
CC(C)CNC(=O)C(=O)N/N=C/c1cccs1	.	.	/	.	.	82
C[C@@H]1CCCCO[C@@H](CN(C)C(=O)Nc2cccc3ccccc23)[C@@H](C)CN([C@@H](C)CO)C(=O)c2cc(NC(=O)Nc3ccc(C(F)(F)F)cc3)ccc2O1	/	/	.	/	/	/
CN(C)c1ccc(CNC(=O)c2cc(S(=O)(=O)N3CCCC3)cn2C)cc1	.	.	.	/	.	98
[N-]=[N+]=CC(=O)C(O)(c1ccccc1)C(Cl)c1ccccc1 (stereo unspecified)	.	301.5	.	.	/	.
CCOC(=O)C1(C)/C(=N/Nc2ccc(Cl)cc2)C(=O)C(=O)N1c1ccccc1 (stereo unspecified)	.	.	/	.	.	99
Cc1cc(C)c(OCCN2C(=O)NC(C)(C)C2=O)c(Cl)c1	.	.	/	.	.	.
Cc1onc(-c2c(F)cccc2Cl)c1C(=O)N1CCc2ccccc2C1	.	.	/	.	.	.
COc1ccc(NCC(=O)N/N=C/C2CCCCC2)cc1	.	.	.	/	.	92
CCNC(=O)c1ccc(CSc2nc3ccccc3s2)cc1	.	.	.	.	.	98.5
CCC(=O)Nc1ccc(C(=O)NCCCn2ccnc2)cc1	.	.	/	.	.	100
CCOc1cc(CNc2ncc(-c3ccc(OC)cc3)n2C)ccc1O	.	.	/	.	.	78
C[C@H]1CN([C@@H](C)CO)C(=O)c2cc(NC(=O)Nc3cccc4ccccc34)ccc2O[C@H]1CN(C)S(=O)(=O)c1ccc(F)cc1	/	/	.	/	/	/
Nc1nc(-c2cccs2)cs1	.	.	/	.	.	.
COc1cc2c(cc1OC)CN(C(=O)c1cc(COc3ccccc3SC)on1)CC2	.	/	.	.	/	/
CC(=O)C1C(=O)CC(C)(O)C(C(C)=O)C1c1ccc(N(C)C)cc1 (stereo unspecified)	.	.	/	.	.	98
COc1ccc(N2CCN(CC(=O)NCc3ccccc3)CC2)cc1	.	.	.	.	.	.
COC(=O)c1c(C)[nH]c(C(=O)N2CCN(c3ccc(OC)cc3)CC2)c1C	/	.	.	/	/	96
Nc1c(N)c2ccccc2oc1=O	.	.	/	.	.	.
